# Assay results reported in ChEMBL document CHEMBL2218924, “A broad activity screen in support of a chemogenomic map for kinase signalling research and drug discovery” (Biochem J, 2013).
# What was measured:
# [1] = biological target: T1, Serine/threonine-protein kinase 17A (Homo sapiens) (UniProt Q9UEE5); settings: at 10 µM
# T1 sequence (whole entry): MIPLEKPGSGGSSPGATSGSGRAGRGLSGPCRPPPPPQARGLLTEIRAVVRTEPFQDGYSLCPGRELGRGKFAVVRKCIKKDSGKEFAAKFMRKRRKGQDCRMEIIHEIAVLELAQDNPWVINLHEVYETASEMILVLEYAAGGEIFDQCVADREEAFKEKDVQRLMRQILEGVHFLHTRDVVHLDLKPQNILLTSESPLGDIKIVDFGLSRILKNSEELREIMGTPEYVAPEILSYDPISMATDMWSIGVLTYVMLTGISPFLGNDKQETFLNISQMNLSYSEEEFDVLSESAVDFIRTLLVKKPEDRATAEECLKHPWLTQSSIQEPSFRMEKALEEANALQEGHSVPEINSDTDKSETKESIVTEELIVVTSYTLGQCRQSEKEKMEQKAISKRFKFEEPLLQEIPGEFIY
# [2] = biological target: T2, Dual specificity tyrosine-phosphorylation-regulated kinase 2 (Homo sapiens) (UniProt Q92630); settings: at 1 µM
# T2 sequence (whole entry): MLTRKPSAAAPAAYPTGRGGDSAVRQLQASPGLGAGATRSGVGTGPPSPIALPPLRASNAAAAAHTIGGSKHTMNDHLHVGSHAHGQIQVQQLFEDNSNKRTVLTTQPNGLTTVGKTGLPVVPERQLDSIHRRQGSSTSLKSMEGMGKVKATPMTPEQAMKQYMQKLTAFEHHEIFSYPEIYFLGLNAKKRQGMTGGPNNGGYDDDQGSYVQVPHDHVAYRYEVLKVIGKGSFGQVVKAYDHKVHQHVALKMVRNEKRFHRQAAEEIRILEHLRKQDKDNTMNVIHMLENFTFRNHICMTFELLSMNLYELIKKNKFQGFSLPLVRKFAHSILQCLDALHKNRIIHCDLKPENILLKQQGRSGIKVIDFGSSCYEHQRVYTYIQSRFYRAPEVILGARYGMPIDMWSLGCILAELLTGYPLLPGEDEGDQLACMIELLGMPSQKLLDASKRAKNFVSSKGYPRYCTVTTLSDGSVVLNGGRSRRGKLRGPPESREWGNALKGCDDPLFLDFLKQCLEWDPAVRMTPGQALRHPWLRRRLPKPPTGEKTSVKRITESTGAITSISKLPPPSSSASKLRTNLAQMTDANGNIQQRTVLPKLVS
# [3] = biological target: T2, Dual specificity tyrosine-phosphorylation-regulated kinase 2 (Homo sapiens); settings: at 10 µM
# [4] = biological target: Epidermal growth factor receptor (Homo sapiens) (UniProt P00533); settings: at 1 µM
# [5] = biological target: Epidermal growth factor receptor (Homo sapiens) (UniProt P00533); settings: at 10 µM
# [6] = biological target: T3, Ephrin type-A receptor 1 (Homo sapiens) (UniProt P21709); settings: at 1 µM
# T3 sequence (whole entry): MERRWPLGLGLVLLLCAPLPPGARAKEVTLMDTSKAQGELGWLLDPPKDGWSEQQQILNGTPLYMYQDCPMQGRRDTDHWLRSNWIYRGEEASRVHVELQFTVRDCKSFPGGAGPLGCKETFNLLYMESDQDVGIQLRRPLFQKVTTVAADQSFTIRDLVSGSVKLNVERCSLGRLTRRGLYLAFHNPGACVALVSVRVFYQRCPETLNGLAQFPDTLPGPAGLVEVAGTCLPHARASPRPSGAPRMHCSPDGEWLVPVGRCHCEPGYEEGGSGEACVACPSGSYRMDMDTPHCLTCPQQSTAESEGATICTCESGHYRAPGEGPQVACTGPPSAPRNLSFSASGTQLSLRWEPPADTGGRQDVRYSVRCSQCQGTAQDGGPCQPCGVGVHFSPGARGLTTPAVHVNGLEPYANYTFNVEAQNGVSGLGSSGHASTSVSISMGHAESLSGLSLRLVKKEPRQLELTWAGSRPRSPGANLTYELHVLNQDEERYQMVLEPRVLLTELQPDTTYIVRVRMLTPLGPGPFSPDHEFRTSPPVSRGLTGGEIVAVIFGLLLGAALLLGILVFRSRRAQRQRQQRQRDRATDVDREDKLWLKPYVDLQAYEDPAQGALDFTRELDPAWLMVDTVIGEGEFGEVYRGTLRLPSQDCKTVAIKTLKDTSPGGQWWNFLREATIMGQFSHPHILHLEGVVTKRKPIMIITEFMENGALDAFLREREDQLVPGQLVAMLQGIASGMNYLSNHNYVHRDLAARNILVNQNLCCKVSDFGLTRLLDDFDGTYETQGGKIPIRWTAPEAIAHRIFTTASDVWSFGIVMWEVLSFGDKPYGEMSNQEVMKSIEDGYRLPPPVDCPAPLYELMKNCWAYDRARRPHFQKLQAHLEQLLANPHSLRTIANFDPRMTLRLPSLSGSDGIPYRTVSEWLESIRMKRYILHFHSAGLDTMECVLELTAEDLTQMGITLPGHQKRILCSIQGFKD
# [7] = biological target: T3, Ephrin type-A receptor 1 (Homo sapiens); settings: at 10 µM
# [8] = biological target: Ephrin type-A receptor 2 (Homo sapiens) (UniProt P29317); settings: at 1 µM
# [9] = biological target: Ephrin type-A receptor 2 (Homo sapiens) (UniProt P29317); settings: at 10 µM
# [10] = biological target: T4, Ephrin type-A receptor 3 (Homo sapiens) (UniProt P29320); settings: at 1 µM
# T4 sequence (whole entry): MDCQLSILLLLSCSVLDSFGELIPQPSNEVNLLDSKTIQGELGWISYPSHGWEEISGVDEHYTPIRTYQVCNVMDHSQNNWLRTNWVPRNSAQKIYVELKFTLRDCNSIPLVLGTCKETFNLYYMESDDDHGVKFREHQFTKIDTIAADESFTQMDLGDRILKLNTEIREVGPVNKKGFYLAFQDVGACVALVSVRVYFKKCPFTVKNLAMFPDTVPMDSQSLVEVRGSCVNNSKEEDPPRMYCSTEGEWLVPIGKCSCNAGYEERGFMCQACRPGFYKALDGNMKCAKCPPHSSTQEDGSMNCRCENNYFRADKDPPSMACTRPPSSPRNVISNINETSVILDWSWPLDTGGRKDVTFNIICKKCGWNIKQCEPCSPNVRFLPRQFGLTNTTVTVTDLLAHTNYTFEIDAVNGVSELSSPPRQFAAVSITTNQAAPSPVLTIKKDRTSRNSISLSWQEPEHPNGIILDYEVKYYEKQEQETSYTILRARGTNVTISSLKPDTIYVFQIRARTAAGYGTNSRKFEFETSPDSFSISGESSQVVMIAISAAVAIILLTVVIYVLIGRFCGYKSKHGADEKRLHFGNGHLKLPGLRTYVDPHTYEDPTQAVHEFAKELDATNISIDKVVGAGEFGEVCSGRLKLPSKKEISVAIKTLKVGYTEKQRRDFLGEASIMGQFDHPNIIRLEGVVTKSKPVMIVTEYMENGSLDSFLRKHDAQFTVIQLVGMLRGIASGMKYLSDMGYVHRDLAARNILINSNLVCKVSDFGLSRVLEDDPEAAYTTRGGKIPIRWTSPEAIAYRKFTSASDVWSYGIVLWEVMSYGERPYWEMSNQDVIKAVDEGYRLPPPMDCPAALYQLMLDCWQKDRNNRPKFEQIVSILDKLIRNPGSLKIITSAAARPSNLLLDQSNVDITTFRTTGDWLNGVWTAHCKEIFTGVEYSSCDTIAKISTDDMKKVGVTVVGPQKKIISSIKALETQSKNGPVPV
# [11] = biological target: T4, Ephrin type-A receptor 3 (Homo sapiens); settings: at 10 µM
# [12] = biological target: Ephrin type-A receptor 4 (Homo sapiens) (UniProt P54764); settings: at 1 µM
# [13] = biological target: Ephrin type-A receptor 4 (Homo sapiens) (UniProt P54764); settings: at 10 µM
# [14] = biological target: Ephrin type-A receptor 5 (Homo sapiens) (UniProt P54756); settings: at 1 µM
# [15] = biological target: Ephrin type-A receptor 5 (Homo sapiens) (UniProt P54756); settings: at 10 µM
# [16] = biological target: Ephrin type-A receptor 7 (Homo sapiens) (UniProt Q15375); settings: at 1 µM
# [17] = biological target: Ephrin type-A receptor 7 (Homo sapiens) (UniProt Q15375); settings: at 10 µM
# [18] = biological target: T5, Ephrin type-A receptor 8 (Homo sapiens) (UniProt P29322); settings: at 1 µM
# T5 sequence (whole entry): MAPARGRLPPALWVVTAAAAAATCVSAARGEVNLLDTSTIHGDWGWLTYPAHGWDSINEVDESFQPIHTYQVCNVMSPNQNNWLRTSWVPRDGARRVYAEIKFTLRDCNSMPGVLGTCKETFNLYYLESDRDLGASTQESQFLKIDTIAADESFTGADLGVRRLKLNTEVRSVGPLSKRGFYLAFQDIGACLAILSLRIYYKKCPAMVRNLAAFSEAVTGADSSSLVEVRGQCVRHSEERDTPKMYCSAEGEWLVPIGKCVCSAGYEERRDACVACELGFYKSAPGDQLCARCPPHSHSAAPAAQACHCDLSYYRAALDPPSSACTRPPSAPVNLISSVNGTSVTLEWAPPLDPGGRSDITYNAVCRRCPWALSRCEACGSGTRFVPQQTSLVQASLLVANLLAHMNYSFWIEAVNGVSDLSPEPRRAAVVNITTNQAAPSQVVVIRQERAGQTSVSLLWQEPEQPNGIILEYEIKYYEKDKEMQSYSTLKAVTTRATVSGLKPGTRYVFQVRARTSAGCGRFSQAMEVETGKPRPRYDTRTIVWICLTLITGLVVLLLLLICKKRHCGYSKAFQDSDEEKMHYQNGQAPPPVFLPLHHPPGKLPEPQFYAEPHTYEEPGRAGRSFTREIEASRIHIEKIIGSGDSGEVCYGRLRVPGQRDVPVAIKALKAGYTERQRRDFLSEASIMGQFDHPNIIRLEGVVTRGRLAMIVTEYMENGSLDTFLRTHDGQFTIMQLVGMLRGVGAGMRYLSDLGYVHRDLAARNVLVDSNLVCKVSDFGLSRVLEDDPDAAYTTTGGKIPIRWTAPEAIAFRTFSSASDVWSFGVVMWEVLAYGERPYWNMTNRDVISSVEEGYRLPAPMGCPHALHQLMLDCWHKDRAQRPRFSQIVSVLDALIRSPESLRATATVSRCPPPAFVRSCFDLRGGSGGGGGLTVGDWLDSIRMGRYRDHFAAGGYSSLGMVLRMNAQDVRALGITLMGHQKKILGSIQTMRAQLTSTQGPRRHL
# [19] = biological target: T5, Ephrin type-A receptor 8 (Homo sapiens); settings: at 10 µM
# [20] = biological target: T6, Ephrin type-B receptor 1 (Homo sapiens) (UniProt P54762); settings: at 1 µM
# T6 sequence (whole entry): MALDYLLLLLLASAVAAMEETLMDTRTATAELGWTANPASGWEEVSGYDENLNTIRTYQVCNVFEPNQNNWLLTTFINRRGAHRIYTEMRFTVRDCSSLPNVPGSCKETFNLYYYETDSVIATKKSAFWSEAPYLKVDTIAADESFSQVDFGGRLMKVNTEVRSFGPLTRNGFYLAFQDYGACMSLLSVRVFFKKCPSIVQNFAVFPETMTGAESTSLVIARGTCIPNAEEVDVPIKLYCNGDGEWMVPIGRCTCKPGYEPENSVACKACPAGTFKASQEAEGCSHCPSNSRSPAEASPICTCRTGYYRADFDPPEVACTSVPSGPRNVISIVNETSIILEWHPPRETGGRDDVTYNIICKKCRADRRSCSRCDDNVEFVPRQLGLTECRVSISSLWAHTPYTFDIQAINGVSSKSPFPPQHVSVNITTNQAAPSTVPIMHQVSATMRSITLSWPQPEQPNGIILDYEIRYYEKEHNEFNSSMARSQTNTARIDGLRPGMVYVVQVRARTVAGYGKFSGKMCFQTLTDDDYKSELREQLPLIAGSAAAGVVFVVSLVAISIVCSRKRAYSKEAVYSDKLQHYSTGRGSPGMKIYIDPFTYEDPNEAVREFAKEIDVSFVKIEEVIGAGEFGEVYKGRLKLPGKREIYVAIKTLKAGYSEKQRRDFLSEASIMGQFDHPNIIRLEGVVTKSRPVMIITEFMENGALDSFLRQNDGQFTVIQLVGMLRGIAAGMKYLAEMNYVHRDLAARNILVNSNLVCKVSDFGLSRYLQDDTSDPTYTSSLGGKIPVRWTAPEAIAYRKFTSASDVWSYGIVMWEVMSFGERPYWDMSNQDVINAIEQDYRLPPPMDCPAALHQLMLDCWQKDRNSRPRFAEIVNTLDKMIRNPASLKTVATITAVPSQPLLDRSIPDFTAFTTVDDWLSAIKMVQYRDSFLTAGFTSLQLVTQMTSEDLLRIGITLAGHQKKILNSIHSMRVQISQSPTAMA
# Chain of Ephrin type-A receptor 2 (Homo sapiens) (P29317 whole entry): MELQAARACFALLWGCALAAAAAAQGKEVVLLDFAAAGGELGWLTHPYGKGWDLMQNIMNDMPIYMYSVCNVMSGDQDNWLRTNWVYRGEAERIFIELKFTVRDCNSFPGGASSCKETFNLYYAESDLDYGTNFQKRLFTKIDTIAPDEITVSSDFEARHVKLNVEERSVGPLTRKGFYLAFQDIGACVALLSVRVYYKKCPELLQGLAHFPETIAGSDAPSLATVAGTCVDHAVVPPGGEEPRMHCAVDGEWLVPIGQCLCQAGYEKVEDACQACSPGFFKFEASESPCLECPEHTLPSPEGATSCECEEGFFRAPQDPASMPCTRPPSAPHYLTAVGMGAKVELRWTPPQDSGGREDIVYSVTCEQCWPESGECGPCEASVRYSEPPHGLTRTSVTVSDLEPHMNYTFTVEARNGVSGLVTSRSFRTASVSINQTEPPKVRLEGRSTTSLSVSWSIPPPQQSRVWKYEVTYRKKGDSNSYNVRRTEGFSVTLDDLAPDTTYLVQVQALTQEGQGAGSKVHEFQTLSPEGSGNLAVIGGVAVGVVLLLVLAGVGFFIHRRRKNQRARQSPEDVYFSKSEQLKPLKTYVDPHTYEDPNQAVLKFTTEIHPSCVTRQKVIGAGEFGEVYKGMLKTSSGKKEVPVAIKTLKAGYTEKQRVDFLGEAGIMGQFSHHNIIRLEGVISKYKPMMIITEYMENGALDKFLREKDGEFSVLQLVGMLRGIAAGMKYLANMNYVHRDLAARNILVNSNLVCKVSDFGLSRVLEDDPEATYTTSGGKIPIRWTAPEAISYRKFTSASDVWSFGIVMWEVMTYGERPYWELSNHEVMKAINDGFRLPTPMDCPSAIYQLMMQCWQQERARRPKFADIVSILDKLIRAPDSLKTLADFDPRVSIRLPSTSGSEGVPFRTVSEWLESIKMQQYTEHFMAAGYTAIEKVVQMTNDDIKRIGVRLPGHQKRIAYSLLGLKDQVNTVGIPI
# Chain of Ephrin type-A receptor 7 (Homo sapiens) (Q15375 28-998 limits assumed): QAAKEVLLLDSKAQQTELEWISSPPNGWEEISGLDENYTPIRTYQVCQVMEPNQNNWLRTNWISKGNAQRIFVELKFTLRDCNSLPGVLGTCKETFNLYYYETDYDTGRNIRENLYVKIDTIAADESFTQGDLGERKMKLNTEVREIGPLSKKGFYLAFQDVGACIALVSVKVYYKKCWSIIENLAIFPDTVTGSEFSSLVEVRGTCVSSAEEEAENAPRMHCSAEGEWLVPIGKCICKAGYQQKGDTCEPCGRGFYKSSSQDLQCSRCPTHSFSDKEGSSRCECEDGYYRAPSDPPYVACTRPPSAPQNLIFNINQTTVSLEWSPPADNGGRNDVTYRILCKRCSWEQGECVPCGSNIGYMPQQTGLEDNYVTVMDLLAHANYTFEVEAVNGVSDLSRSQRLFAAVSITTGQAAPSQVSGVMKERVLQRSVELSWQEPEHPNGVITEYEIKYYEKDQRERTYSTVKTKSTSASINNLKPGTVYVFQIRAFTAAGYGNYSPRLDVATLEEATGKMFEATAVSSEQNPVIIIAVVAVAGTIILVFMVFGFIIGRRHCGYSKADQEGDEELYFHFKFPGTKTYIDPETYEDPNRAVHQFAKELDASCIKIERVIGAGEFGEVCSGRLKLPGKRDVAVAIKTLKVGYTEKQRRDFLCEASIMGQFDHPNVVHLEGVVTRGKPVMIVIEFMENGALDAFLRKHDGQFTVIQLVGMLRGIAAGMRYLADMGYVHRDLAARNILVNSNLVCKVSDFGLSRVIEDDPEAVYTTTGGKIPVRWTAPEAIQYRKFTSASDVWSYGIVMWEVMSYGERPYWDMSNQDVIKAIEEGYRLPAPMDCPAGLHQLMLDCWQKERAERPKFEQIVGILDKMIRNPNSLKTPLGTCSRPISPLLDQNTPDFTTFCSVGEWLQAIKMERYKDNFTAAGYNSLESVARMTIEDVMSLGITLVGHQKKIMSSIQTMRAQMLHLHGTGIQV
# Chain of Ephrin type-A receptor 4 (Homo sapiens) (P54764 whole entry): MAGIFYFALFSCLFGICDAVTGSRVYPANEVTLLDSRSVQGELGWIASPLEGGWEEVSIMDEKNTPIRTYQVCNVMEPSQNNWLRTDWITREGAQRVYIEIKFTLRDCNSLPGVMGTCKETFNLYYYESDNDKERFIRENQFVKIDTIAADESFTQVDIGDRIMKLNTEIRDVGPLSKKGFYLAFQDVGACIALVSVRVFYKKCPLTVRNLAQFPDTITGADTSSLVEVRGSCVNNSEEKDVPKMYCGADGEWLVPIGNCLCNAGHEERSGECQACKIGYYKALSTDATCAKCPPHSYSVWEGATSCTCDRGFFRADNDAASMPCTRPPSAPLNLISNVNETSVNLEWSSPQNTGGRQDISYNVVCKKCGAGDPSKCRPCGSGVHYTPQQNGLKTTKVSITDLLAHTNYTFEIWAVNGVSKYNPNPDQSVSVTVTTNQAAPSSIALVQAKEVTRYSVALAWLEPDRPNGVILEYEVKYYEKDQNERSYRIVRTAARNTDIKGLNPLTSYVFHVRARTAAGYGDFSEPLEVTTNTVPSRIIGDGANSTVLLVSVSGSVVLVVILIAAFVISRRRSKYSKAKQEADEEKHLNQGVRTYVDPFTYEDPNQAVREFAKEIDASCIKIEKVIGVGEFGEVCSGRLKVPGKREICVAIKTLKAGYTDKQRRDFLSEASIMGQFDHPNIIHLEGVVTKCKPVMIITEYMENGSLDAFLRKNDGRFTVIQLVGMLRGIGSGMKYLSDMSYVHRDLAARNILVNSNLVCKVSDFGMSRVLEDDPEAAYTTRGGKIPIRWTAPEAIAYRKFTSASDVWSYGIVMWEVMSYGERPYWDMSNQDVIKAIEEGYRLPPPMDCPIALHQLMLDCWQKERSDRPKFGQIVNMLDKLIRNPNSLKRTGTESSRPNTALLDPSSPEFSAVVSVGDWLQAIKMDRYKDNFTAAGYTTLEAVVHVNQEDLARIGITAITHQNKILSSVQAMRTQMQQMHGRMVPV
# Chain of Ephrin type-A receptor 5 (Homo sapiens) (P54756 whole entry): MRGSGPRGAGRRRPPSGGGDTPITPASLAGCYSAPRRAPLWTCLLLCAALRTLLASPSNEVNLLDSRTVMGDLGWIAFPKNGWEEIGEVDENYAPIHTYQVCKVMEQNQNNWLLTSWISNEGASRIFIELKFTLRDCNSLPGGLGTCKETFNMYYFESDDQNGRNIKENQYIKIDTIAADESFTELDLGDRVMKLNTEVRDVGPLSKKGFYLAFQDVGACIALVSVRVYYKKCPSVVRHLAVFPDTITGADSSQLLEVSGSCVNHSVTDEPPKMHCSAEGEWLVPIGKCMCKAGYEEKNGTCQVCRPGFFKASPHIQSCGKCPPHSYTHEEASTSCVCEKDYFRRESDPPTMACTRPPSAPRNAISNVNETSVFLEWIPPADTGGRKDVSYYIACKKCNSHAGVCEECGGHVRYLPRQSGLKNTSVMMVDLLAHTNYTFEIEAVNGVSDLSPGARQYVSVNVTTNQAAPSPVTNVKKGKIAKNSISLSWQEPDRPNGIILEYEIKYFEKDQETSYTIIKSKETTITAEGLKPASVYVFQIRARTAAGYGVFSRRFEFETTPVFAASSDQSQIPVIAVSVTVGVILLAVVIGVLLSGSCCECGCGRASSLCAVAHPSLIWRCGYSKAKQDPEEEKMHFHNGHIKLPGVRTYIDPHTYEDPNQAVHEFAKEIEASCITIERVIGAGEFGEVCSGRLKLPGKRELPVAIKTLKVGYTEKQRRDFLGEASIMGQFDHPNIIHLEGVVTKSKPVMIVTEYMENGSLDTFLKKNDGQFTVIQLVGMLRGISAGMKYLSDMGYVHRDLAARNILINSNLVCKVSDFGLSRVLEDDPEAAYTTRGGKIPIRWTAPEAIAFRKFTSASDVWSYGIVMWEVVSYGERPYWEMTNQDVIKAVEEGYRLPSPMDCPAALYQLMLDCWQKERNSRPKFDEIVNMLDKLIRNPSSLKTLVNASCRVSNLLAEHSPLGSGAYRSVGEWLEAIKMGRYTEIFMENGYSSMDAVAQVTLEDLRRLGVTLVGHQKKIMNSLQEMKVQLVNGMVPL
SMILES,residual activity [1],residual activity [2],residual activity [3],residual activity [4],residual activity [5],residual activity [6],residual activity [7],residual activity [8],residual activity [9],residual activity [10],residual activity [11],residual activity [12],residual activity [13],residual activity [14],residual activity [15],residual activity [16],residual activity [17],residual activity [18],residual activity [19],residual activity [20]
O=C1NC(=O)/C(=C/c2ccc3c(c2)OC(F)(F)O3)S1,99%,86%,65%,116%,119%,93%,96%,107%,115%,103%,93%,116%,105%,115%,103%,89%,102%,111%,99%,115%
Cc1ccc(S(=O)(=O)/C=C/C#N)cc1,95%,96%,102%,,,95%,92%,106%,108%,103%,105%,106%,110%,107%,101%,94%,96%,94%,102%,93%
CC#CC(=O)Nc1cc2c(Nc3ccc(F)c(Cl)c3)ncnc2cn1,105%,102%,93%,,,102%,105%,100%,101%,113%,92%,118%,91%,102%,97%,96%,91%,104%,93%,96%
Oc1c2ccccc2c2c3c(cccc13)N=N2,2%,4%,-5%,,,67%,42%,88%,60%,75%,48%,105%,106%,115%,63%,80%,41%,92%,76%,91%
